In the supplement of paper PMC10849652:
Of roughly 7,900 targets only a part is listed; those with a hit were picked by preference. About 0.6% of all pairs of compound and target were hits.

Key:
Assay in all cases: log2 fold change, soluble protein after heating vs DMSO (PISA); higher = thermal stabilisation; K562 cells, 10 uM, 30 min; active = over 0.2 and 3.5 SD of the protein, either way, in both replicates (recomputed)
defactinib = compound: CNC(=O)c1ccc(Nc2ncc(C(F)(F)F)c(NCc3nccnc3N(C)S(C)(=O)=O)n2)cc1 [defactinib]
Procedure, shortened: (§1)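 Aliquots of K562 cells (2×10^6 cells/mL) treated with 10 μM compound for 30 min were heated for 3 min over 48°C-58°C. After pooling and extraction in PBS with 0.5% NP-40 at 4°C, soluble protein from a 21,000xg, 90 min spin was quantified by TMTpro 16plex LC-MS/MS with channel sums equalised. Thermal stability is expressed against control samples, from duplicates, as a log2 fold change.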

rucaparib = compound: CNCc1ccc(-c2[nH]c3cc(F)cc4c3c2CCNC4=O)cc1 [rucaparib]
Procedure, shortened: as §1

encorafenib = compound: COC(=O)N[C@@H](C)CNc1nccc(-c2cn(C(C)C)nc2-c2cc(Cl)cc(NS(C)(=O)=O)c2F)n1 [encorafenib]
Procedure, shortened: as §1

[1] = compound: COC(=O)[C@H](CCSC)NC(=O)C1=C(C=C(C=C1)NC[C@H](CS)N)C2=CC=CC=C2
Procedure, shortened: as §1

alisertib = compound: COc1cc(Nc2ncc3c(n2)-c2ccc(Cl)cc2C(c2c(F)cccc2OC)=NC3)ccc1C(=O)O [alisertib]
Procedure, shortened: as §1

[2] = compound: COc1cccc2cc(-c3nc([C@H]4CC[C@H](C(=O)O)CC4)n4ncnc(N)c34)[nH]c12
Procedure, shortened: as §1

sotrastaurin = compound: CN1CCN(c2nc(C3=C(c4c[nH]c5ccccc45)C(=O)NC3=O)c3ccccc3n2)CC1 [sotrastaurin]
Procedure, shortened: as §1

[3] = compound: CNC(=O)C1=CC=CC=C1NC2=NC(=NC=C2Cl)NC3=C(C=C(C=C3)N4CCOCC4)OC
Procedure, shortened: as §1

filanesib = compound: CON(C)C(=O)N1N=C(c2cc(F)ccc2F)S[C@@]1(CCCN)c1ccccc1 [filanesib]
Procedure, shortened: as §1

idasanutlin = compound: COc1cc(C(=O)O)ccc1NC(=O)[C@@H]1N[C@@H](CC(C)(C)C)[C@](C#N)(c2ccc(Cl)cc2F)[C@H]1c1cccc(Cl)c1F [idasanutlin]
Procedure, shortened: as §1

[4] = compound: COc1cc2nc(-c3cc(F)ccc3O)nc(N[C@@H]3CNC[C@H]3C(C)(C)O)c2cc1OC
Procedure, shortened: as §1

gefitinib = compound: COc1cc2ncnc(Nc3ccc(F)c(Cl)c3)c2cc1OCCCN1CCOCC1 [gefitinib]
Procedure, shortened: as §1

lapatinib = compound: CS(=O)(=O)CCNCc1ccc(-c2ccc3ncnc(Nc4ccc(OCc5cccc(F)c5)c(Cl)c4)c3c2)o1 [lapatinib]
Procedure, shortened: as §1

alvocidib = compound: CN1CC[C@H](c2c(O)cc(O)c3c(=O)cc(-c4ccccc4Cl)oc23)[C@H](O)C1 [alvocidib]
Procedure, shortened: as §1

Tubastatin A = compound: CN1CCc2c(c3ccccc3n2Cc2ccc(C(=O)NO)cc2)C1 [Tubastatin A]
Procedure, shortened: as §1

[5] = compound: COC1=CC=C(C=C1)CN2C=CC3=C2C=C(C=C3)C(=O)NO
Procedure, shortened: as §1

zotarolimus = compound: CO[C@H]1C[C@@H]2CC[C@@H](C)[C@@](O)(O2)C(=O)C(=O)N2CCCC[C@H]2C(=O)O[C@H]([C@H](C)C[C@@H]2CC[C@H](n3cnnn3)[C@H](OC)C2)CC(=O)[C@H](C)/C=C(\C)[C@@H](O)[C@@H](OC)C(=O)[C@H](C)C[C@H](C)/C=C/C=C/C=C/1C [zotarolimus]
Procedure, shortened: as §1

pictilisib = compound: CS(=O)(=O)N1CCN(Cc2cc3nc(-c4cccc5[nH]ncc45)nc(N4CCOCC4)c3s2)CC1 [pictilisib]
Procedure, shortened: as §1

saracatinib = compound: CN1CCN(CCOc2cc(OC3CCOCC3)c3c(Nc4c(Cl)ccc5c4OCO5)ncnc3c2)CC1 [saracatinib]
Procedure, shortened: as §1

[6] = compound: CNc1nc(-c2ccc3c(N)n[nH]c3c2)cc(N2C[C@@H](C(=O)NC3CCCCC3)CC[C@H]2C)n1
Procedure, shortened: as §1

UniProt P27816, sequence (P27816 whole entry, looked up): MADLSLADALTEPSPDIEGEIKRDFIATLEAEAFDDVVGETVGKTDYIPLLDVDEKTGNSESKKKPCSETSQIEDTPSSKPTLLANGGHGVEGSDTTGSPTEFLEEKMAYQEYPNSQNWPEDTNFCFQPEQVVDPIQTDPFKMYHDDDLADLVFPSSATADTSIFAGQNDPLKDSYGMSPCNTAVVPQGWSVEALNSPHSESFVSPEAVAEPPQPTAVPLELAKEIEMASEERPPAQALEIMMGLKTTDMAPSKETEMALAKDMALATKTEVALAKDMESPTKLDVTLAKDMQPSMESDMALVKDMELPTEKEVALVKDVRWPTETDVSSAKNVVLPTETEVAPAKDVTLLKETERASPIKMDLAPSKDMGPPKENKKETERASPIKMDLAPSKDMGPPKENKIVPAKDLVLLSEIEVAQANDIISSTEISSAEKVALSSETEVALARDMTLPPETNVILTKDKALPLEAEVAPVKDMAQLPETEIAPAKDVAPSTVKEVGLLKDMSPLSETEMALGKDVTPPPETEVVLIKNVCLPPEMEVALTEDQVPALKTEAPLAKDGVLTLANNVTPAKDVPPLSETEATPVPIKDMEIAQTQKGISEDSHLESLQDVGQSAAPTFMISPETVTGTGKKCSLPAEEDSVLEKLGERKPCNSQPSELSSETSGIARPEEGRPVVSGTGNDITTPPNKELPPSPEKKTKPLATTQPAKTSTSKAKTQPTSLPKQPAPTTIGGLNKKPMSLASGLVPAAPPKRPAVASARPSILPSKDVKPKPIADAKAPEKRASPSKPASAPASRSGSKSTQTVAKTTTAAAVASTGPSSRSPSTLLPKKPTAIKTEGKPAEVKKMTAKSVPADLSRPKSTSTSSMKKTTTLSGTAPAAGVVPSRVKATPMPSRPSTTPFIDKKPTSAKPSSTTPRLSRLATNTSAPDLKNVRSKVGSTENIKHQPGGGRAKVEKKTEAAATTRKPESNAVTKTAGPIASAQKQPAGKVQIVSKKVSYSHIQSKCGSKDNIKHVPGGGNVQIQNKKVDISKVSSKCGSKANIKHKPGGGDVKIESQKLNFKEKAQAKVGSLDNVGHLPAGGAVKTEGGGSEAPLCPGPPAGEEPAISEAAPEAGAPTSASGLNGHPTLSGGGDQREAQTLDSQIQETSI
UniProt Q9NYL2, sequence (Q9NYL2 whole entry, looked up): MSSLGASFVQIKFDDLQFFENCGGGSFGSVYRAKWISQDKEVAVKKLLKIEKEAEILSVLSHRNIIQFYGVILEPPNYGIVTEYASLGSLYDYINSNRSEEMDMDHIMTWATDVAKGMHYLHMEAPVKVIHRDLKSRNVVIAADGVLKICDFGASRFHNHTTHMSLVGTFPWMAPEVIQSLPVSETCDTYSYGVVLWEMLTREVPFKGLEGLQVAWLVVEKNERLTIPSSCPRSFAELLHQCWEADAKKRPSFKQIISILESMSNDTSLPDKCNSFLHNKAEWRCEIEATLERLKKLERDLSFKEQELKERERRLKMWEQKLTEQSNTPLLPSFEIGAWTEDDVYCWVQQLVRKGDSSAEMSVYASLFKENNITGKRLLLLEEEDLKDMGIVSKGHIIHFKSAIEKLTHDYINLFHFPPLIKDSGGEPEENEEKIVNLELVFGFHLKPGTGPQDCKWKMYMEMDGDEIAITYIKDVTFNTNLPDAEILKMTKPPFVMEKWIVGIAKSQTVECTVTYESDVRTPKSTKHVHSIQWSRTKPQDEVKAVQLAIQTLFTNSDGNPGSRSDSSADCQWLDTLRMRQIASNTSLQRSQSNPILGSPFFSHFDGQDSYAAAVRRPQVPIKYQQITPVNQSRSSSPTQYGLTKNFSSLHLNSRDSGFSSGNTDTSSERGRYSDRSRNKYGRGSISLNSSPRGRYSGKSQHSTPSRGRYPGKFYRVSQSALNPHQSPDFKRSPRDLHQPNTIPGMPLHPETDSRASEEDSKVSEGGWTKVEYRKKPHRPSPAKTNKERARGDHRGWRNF
UniProt O60291, sequence (O60291 whole entry, looked up): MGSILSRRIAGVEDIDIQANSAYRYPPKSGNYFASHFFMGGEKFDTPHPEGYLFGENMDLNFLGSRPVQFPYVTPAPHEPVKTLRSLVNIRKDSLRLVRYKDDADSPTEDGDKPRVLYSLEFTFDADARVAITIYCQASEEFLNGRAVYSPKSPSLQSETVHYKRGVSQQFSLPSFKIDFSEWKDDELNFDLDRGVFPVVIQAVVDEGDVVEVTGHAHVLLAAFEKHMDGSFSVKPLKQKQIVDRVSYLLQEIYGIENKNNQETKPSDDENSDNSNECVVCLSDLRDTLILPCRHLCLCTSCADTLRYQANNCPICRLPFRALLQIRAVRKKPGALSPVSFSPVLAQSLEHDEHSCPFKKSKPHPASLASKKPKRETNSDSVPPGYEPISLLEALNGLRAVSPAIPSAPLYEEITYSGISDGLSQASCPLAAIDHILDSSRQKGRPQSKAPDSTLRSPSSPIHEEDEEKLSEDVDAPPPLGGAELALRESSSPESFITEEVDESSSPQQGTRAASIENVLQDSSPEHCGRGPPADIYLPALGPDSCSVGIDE
UniProt Q86UD3, sequence (Q86UD3 whole entry, looked up): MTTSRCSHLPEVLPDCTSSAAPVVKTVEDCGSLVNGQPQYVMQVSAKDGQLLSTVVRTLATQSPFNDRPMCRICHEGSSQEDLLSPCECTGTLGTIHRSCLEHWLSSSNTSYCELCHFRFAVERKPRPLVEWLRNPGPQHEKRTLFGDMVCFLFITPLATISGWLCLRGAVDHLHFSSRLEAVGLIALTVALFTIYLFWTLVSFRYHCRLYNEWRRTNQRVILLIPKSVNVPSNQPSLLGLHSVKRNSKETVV
UniProt Q9Y4K4, sequence (Q9Y4K4 whole entry, looked up): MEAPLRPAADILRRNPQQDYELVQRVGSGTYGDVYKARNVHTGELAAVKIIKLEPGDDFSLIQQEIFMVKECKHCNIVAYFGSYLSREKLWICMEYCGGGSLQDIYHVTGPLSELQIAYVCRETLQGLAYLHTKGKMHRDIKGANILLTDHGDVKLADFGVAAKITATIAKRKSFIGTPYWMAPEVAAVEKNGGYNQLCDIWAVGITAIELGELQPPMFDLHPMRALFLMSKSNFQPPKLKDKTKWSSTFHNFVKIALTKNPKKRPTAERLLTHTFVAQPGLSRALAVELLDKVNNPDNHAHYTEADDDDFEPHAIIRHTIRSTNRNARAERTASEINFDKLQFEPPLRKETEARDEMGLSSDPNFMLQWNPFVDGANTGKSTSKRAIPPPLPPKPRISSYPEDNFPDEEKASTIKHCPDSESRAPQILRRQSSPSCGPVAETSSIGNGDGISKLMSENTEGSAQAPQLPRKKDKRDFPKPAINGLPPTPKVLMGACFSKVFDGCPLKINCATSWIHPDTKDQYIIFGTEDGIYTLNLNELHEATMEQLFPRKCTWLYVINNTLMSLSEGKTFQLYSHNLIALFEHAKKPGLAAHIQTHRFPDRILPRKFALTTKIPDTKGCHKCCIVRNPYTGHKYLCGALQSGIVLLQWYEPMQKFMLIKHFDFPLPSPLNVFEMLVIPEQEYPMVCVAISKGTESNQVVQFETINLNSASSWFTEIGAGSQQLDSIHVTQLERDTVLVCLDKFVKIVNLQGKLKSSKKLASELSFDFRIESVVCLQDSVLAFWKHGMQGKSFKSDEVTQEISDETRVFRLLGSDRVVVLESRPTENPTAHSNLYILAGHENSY
UniProt Q12906, sequence (Q12906 whole entry, looked up): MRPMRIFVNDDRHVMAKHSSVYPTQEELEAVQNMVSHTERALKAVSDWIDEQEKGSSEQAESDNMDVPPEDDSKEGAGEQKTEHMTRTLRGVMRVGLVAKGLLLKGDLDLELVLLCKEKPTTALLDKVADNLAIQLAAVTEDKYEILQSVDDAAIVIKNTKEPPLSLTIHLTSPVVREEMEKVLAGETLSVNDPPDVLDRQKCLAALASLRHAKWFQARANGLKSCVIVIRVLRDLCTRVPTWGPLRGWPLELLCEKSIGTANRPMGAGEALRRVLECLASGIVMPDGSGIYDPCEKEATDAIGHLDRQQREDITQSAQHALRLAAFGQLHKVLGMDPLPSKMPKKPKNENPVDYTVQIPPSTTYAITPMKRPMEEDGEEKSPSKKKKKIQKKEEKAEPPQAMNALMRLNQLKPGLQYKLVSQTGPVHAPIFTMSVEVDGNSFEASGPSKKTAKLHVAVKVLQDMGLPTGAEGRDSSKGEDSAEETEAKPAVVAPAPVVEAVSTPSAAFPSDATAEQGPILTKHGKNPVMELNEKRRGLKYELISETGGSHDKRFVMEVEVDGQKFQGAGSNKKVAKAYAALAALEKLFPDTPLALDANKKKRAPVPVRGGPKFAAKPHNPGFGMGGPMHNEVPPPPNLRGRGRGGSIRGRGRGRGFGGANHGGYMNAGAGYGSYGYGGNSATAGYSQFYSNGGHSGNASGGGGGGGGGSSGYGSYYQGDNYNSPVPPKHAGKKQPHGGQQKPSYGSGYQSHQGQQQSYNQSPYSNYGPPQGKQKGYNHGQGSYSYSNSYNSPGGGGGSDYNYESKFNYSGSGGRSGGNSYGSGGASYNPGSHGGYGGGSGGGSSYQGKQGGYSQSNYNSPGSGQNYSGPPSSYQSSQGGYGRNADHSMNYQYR
UniProt Q8WYH8, sequence (Q8WYH8 whole entry, looked up): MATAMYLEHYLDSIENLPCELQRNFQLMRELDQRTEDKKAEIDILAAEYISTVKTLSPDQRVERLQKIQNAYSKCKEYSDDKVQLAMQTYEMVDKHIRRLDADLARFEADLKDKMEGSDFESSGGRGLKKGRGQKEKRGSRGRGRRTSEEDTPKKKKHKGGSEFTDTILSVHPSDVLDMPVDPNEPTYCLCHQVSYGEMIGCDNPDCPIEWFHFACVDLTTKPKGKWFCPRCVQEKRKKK

In the case of KIF1B isoform 3 (UniProt O60333), the log2 fold change (defactinib) is reported as 0.127 (inactive), the log2 fold change (rucaparib) is reported as -0.046 (inactive) and the log2 fold change (encorafenib) is reported as -0.222 (inactive). For the same target, the log2 fold change [1] was 0.17 (inactive), the log2 fold change (alisertib) was 0.251 (inactive) and the log2 fold change [2] was -0.037 (inactive).

In the case of MAP4 isoform 5 (UniProt P27816), the log2 fold change (sotrastaurin) is reported as -0.16 (inactive), the log2 fold change [3] is reported as 0.13 (inactive) and the log2 fold change (rucaparib) is reported as 0.046 (inactive). The log2 fold change (encorafenib) was 0.094 (inactive), the log2 fold change (filanesib) was -0.039 (inactive) and the log2 fold change (idasanutlin) was -0.025 (inactive). The log2 fold change (alisertib) was 0.143 (inactive), the log2 fold change [4] was -0.033 (inactive) and the log2 fold change (gefitinib) was -0.005 (inactive). For the same target, the log2 fold change [2] was -0.045 (inactive) and the log2 fold change (lapatinib) was 0.036 (inactive).

MAP4K5 (UniProt Q9Y4K4) was tested, and the log2 fold change (alvocidib) was 0.072 (inactive), the log2 fold change (Tubastatin A) was 0.113 (inactive) and the log2 fold change [3] was -0.02 (inactive). The log2 fold change (defactinib) was -0.02 (inactive), the log2 fold change (rucaparib) was -0.08 (inactive) and the log2 fold change (encorafenib) was 0.082 (inactive). The log2 fold change [1] was -0.041 (inactive), the log2 fold change [5] was 0.01 (inactive) and the log2 fold change (filanesib) was -0.083 (inactive). The log2 fold change (zotarolimus) was 0.021 (inactive), the log2 fold change (idasanutlin) was 0.067 (inactive) and the log2 fold change (alisertib) was 0.134 (inactive). For the same target, the log2 fold change [4] was 0.224 (inactive), the log2 fold change (gefitinib) was -0.011 (inactive) and the log2 fold change [2] was 0.011 (inactive). The log2 fold change (lapatinib) was 0.15 (inactive) and the log2 fold change (pictilisib) was 0.012 (inactive).

MAPK12 (UniProt P53778) was tested, and the log2 fold change (saracatinib) was 0.119 (inactive), the log2 fold change (Tubastatin A) was -0.037 (inactive) and the log2 fold change [3] was 0.112 (inactive). For the same target, the log2 fold change (defactinib) was -0.06 (inactive), the log2 fold change (rucaparib) was 0.101 (inactive) and the log2 fold change [6] was -0.074 (inactive). The log2 fold change (encorafenib) was 0.017 (inactive), the log2 fold change [1] was 0.059 (inactive) and the log2 fold change [5] was 0.066 (inactive). For the same target, the log2 fold change (filanesib) was -0.062 (inactive), the log2 fold change (zotarolimus) was 0.026 (inactive) and the log2 fold change (idasanutlin) was -0.072 (inactive). The log2 fold change (alisertib) was -0.115 (inactive), the log2 fold change [4] was 0.084 (inactive) and the log2 fold change (gefitinib) was -0.269 (inactive). The log2 fold change [2] was 0.093 (inactive), the log2 fold change (lapatinib) was -0.056 (inactive) and the log2 fold change (pictilisib) was 0.062 (inactive).

For ING5 (UniProt Q8WYH8), the log2 fold change (alvocidib) was 0.034 (inactive), the log2 fold change (Tubastatin A) was 0.192 (inactive) and the log2 fold change [3] was -0.147 (inactive). The log2 fold change (rucaparib) was 0.129 (inactive), the log2 fold change (encorafenib) was -0.078 (inactive) and the log2 fold change [5] was 0.208 (inactive). For the same target, the log2 fold change (zotarolimus) was 0.014 (inactive), the log2 fold change (alisertib) was 0.003 (inactive) and the log2 fold change [4] was 0.127 (inactive). For the same target, the log2 fold change [2] was 0.179 (inactive) and the log2 fold change (lapatinib) was -0.128 (inactive).

With IKZF1 isoform 2 (UniProt Q13422) the log2 fold change (sotrastaurin) was 0.049 (inactive), the log2 fold change (alvocidib) was -0.101 (inactive) and the log2 fold change (Tubastatin A) was -0.123 (inactive). For the same target, the log2 fold change [3] was 0.05 (inactive), the log2 fold change (defactinib) was -0.106 (inactive) and the log2 fold change [1] was -0.02 (inactive). For the same target, the log2 fold change (filanesib) was -0.075 (inactive), the log2 fold change (zotarolimus) was 0.1 (inactive) and the log2 fold change (alisertib) was 0.079 (inactive). For the same target, the log2 fold change (gefitinib) was -0.044 (inactive) and the log2 fold change [2] was -0.031 (inactive).

With LRRFIP1 isoform 4 (UniProt Q32MZ4) the log2 fold change (saracatinib) was 0.008 (inactive), the log2 fold change (alvocidib) was 0.481 (inactive) and the log2 fold change [3] was -0.111 (inactive). The log2 fold change [6] was -0.089 (inactive), the log2 fold change [5] was -0.061 (inactive) and the log2 fold change (zotarolimus) was 0.202 (inactive). For the same target, the log2 fold change (idasanutlin) was 0.108 (inactive) and the log2 fold change (pictilisib) was -0.046 (inactive).

With ILF3 (UniProt Q12906) the log2 fold change (sotrastaurin) was 0.009 (inactive), the log2 fold change (rucaparib) was 0.384 (inactive) and the log2 fold change (encorafenib) was 0.081 (inactive). For the same target, the log2 fold change [5] was 0.033 (inactive), the log2 fold change (filanesib) was 0.156 (inactive) and the log2 fold change (alisertib) was -0.203 (inactive). The log2 fold change (gefitinib) was -0.13 (inactive) and the log2 fold change [2] was 0.045 (inactive).

MARCHF3 (UniProt Q86UD3) was tested, and the log2 fold change (sotrastaurin) was -0.055 (inactive), the log2 fold change (rucaparib) was 0 (inactive) and the log2 fold change (encorafenib) was 0.097 (inactive). The log2 fold change (filanesib) was -0.272 (inactive), the log2 fold change [4] was 0.027 (inactive) and the log2 fold change (gefitinib) was -0.195 (inactive). The log2 fold change (lapatinib) was -0.033 (inactive).

For MGRN1 isoform 2 (UniProt O60291), the log2 fold change (alvocidib) was 0.036 (inactive), the log2 fold change (Tubastatin A) was 0.197 (inactive) and the log2 fold change [3] was -0.054 (inactive). For the same target, the log2 fold change [5] was -0.015 (inactive), the log2 fold change (zotarolimus) was -0.017 (inactive) and the log2 fold change (idasanutlin) was -0.108 (inactive). The log2 fold change [4] was 0.069 (inactive), the log2 fold change (lapatinib) was -0.238 (inactive) and the log2 fold change (pictilisib) was -0.004 (inactive).

With LMNA isoform 2 (UniProt P02545) the log2 fold change (Tubastatin A) was 0.052 (inactive).

For LYN isoform 2 (UniProt P07948), the log2 fold change (sotrastaurin) was 0.034 (inactive), the log2 fold change (alvocidib) was 0.015 (inactive) and the log2 fold change [3] was 0.043 (inactive). The log2 fold change (defactinib) was -0.035 (inactive), the log2 fold change [1] was -0.004 (inactive) and the log2 fold change [5] was -0.2 (inactive). The log2 fold change (filanesib) was -0.212 (inactive), the log2 fold change (zotarolimus) was -0.054 (inactive) and the log2 fold change (idasanutlin) was -0.027 (inactive). The log2 fold change [4] was 0.074 (inactive), the log2 fold change (gefitinib) was 0.069 (inactive) and the log2 fold change (lapatinib) was -0.046 (inactive).

With MAML1 (UniProt Q92585) the log2 fold change (sotrastaurin) was -0.051 (inactive), the log2 fold change (alvocidib) was 0.062 (inactive) and the log2 fold change [3] was 0.644 (active). The log2 fold change (defactinib) was -0.179 (inactive), the log2 fold change [1] was -0.327 (inactive) and the log2 fold change [5] was -0.065 (inactive). For the same target, the log2 fold change (filanesib) was 0.152 (inactive) and the log2 fold change (zotarolimus) was -0.065 (inactive).

MAP3K20 isoform 2 (UniProt Q9NYL2) was tested, and the log2 fold change (sotrastaurin) was 0.059 (inactive), the log2 fold change (Tubastatin A) was 0.093 (inactive) and the log2 fold change [3] was -0.024 (inactive). For the same target, the log2 fold change [5] was 0.044 (inactive), the log2 fold change (filanesib) was 0.068 (inactive) and the log2 fold change (idasanutlin) was 0.407 (inactive). For the same target, the log2 fold change [4] was 0.036 (inactive), the log2 fold change (gefitinib) was -0.003 (inactive) and the log2 fold change [2] was -0.242 (inactive). For the same target, the log2 fold change (lapatinib) was -0.121 (inactive).

With MCM10 (UniProt Q7L590) the log2 fold change (sotrastaurin) was -0.09 (inactive), the log2 fold change (Tubastatin A) was -0.017 (inactive) and the log2 fold change [3] was 0.014 (inactive). The log2 fold change (defactinib) was 0.018 (inactive), the log2 fold change (rucaparib) was -0.021 (inactive) and the log2 fold change (encorafenib) was -0.049 (inactive). For the same target, the log2 fold change [1] was -0.007 (inactive), the log2 fold change [5] was 0.303 (inactive) and the log2 fold change (filanesib) was -0.192 (inactive). For the same target, the log2 fold change (alisertib) was -0.097 (inactive), the log2 fold change [4] was -0.103 (inactive) and the log2 fold change (gefitinib) was -0.014 (inactive). For the same target, the log2 fold change [2] was 0.1 (inactive), the log2 fold change (lapatinib) was 0.204 (inactive) and the log2 fold change (pictilisib) was -0.118 (inactive).
